GPR151 ag: activators of human GPR151, primary screen, cell-based, PathHunter beta-arrestin, luminescence; PathHunter beta-arrestin GPR151 cells; activation, % at 11.2 µM; hit rate 1% among 650,000; AID 1508602, 2020; in the data active = activation above about 4.9%
TEAD-YAP inh: TEAD-YAP interaction inhibition, primary screen, TEAD-YAP interaction inhibitor project, luminescence, HEK-TIYL cells. TEAD-Gal4/YAP UAS-luciferase luminescence. inhibition, % at 9.12 µM. hit rate 1.4% among 640,000. AID 1259422, 2018; in the data active = inhibition above about 32%
MITF primary: MITF inhibitors, primary screen, biochemical, AlphaScreen, human; Microphthalmia-associated transcription factor (Homo sapiens), O75030; inhibition, % at 2.6 µM; AlphaScreen MITF homodimerization, bead proximity signal; hit rate 0.91% among 650,000; in the data active = inhibition above about 50%
FBW7 act: FBW7 E3 ligase activators, primary screen, biochemical, AlphaScreen, human. hit rate 0.13% among 650,000. AID 1259310, 2017. normalized activity (activation), % at 26.1 µM. F-box/WD repeat-containing protein 7 (Homo sapiens), Q969H0. AlphaScreen FBW7–phospho-cyclin E peptide binding, activator screen; in the data active = normalized activity above about 1.9%;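 note: purified mutant Fbw7 with reduced substrate affinity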
Of the large screens only hits and unclear results are named; the others gave an inactive call. An excerpt weighted towards active compounds, which were near 3.5% of everything screened.

Cn1cc(-c2nc(Nc3ccc(-n4cnc(N5CCOCC5)n4)cc3)ncc2F)cn1	none
O=C1N[C@@H](Cc2cnc[nH]2)C(=O)N2CCN(C(=O)NCc3ccccc3)C[C@H]12	none
Cc1ccc(C2/C(=C(/O)c3ccccc3)C(=O)C(=O)N2CCc2ccccc2)cc1 (stereo not given)	none
COc1ccc(-c2nc3s/c(=C\c4ccccc4OC)c(=O)n3n2)cc1	none
CC[N+]1=C(C)C(C)(C)c2cc(C)ccc21	TEAD-YAP inh 50
COCCn1c(-c2ccc(F)cc2)nc2c(c(=O)c3ccccc3n2C)c1=O	none
O=C(NC1CCCCCC1)c1cccc(N2CCCC2=O)c1	TEAD-YAP inh 61
COc1ccc(C(=O)Nn2c(SCc3cccnc3)nc3ccccc3c2=O)cc1	TEAD-YAP inh 66
Cc1cc(=O)[nH]c(SCC(=O)Nc2ccc(Br)cn2)n1	none
O=S(=O)(c1ccc(NCc2nc3ccccc3[nH]2)nc1)N1CCCCC1	none
CC(=O)Nc1cccc(-c2cnc3c(NCC4CC4)nccn23)c1	TEAD-YAP inh 80
CCOC(=O)C(O)(c1ccc(N(CC)C(=O)c2ccccc2)cc1)C(F)(F)F (stereo not given)	FBW7 act 2.6
COc1ccc(-n2ncc3c(Nc4cc(Cl)ccc4OC)ncnc32)cc1	TEAD-YAP inh 41.5
O=C(Cn1sc2ccccc2c1=O)NCc1cccc(Cl)c1	none
O=S(=O)(NCc1ccccc1)c1ccc2nsnc2c1	none
Nc1nonc1C(=O)N/N=C/c1cc(Cl)cc(Cl)c1O	MITF primary 68
CCOc1cc(CN2CCN(Cc3ccccc3OC)CC2)ccc1OC	none
CCOC(=O)c1cnc2c(OC)cccc2c1NCc1ccco1	TEAD-YAP inh 46
Cc1ccnc(NC(=S)NC(=O)c2cccc(Br)c2)c1	TEAD-YAP inh 33
O=S(=O)(c1ccc(-c2csc(=Nc3ccc(F)cc3)n2CCO)cc1)N1CCCC1	TEAD-YAP inh 47
Cc1c(C)n(CC(O)CNc2ccccc2)c2ccccc12 (stereo not given)	MITF primary 59
COc1ccc(CCNC(=O)CSc2ccc3nnc(-c4ccccc4)n3n2)cc1OC	FBW7 act 2.7
COc1ccc(N2CCN(C(=O)c3ccc(OC(C)=O)cc3)CC2)cc1	none
COc1ccc2c(=O)c(-c3ccccn3)coc2c1	none
O=C(Nc1cccc(Nc2nccc(-c3ccc4nc(C5CC5)[nH]c(=O)c4c3)n2)c1)N1CCCC1	none
Nc1nc(Nc2ccc(Oc3ccccc3)cc2)cc(Nc2ccccn2)n1	none
Cc1oc2c(c1C(=O)N1CCN(C)CC1)C(=O)c1ccccc1C2=O	TEAD-YAP inh 48
O=C(O)c1ccc(-n2ccnc2)c([N+](=O)[O-])c1	none
CC(C)CCNC(=O)c1cccn2c(=O)c3cc4ccccc4cc3nc12	none
Cc1[nH]c2ccccc2c(=O)c1C(=O)/C=C/c1ccccc1	TEAD-YAP inh 93
O=C(Nc1cccc(Cl)c1)c1ccc(F)c(S(=O)(=O)NCCc2ccccc2)c1	none
O=c1c(Cl)c(Cl)cnn1-c1cccc(C(F)(F)F)c1	none
CCOc1cc(C(Nc2ccccn2)c2ccc3cccnc3c2O)ccc1OC (stereo not given)	TEAD-YAP inh 89
C=CCOc1ccc(C(=O)Nc2ccc(S(=O)(=O)N3CC(C)OC(C)C3)cc2)cc1 (stereo not given)	TEAD-YAP inh 39.2
CCOC(=O)C1=C(CC)Nc2ccccc2N=C1N=Cc1c(O)[nH]c(=O)[nH]c1=O	none
COC(=O)c1ccccc1NC(=O)CSc1nnc(NC2CCCCC2)s1	TEAD-YAP inh 40
CCCN1C(=O)/C(=C\c2nc3ccccc3c(=O)n2-c2ccc(C)cc2)c2cc(Br)ccc21	none
Cc1occc1C(=O)Nc1cc(C(F)(F)F)ccc1Cl	none
OCCCNc1cc(-c2ccccc2)nc(-c2ccccn2)n1	TEAD-YAP inh 78
COc1ccc(O)c(C(=O)CC(=O)c2ccc(F)cc2)c1	TEAD-YAP inh 51
Cc1sc(NC(=O)c2ccc(S(=O)(=O)N(C)C)cc2)nc1-c1ccccc1	TEAD-YAP inh 41
CC1CCCC(NC(=O)C2N(Cc3ccc(Cl)cc3)C(=O)C3C(C(=O)Nc4ccc(Cl)cc4)C4C=CC32O4)C1C (stereo not given)	none
O=C(c1cc2ccccn2n1)N1CCc2ccccc21	TEAD-YAP inh 66

Screens from PubChem BioAssay.
